Bioassay records as filed in PubChem BioAssay.
Only a selection was taken, and hits are over-represented in it overall.
IDE exosite inh: exo-site inhibitors of human IDE, primary screen, biochemical, fluorescence anisotropy, probe displacement; Insulin-degrading enzyme (Homo sapiens), P14735; purified IDE, FL-6b probe fluorescence polarization; stronger effect = lower value; z-score at 20 µM; 17,000 tested, 6.3% active; AID 1259349, 2017;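 active = z-score of -3 or lower, meaning strong loss of probe binding signal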;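 note: His-tagged human IDE residues 42-1019 made in E. coli with 30 nM FL-6b probe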
Hits are given with their value; n = inactive; ! = not confirmed by another sample.

SMILES	IDE exosite inh
CC(=O)N1[C@H](CO)[C@H](c2ccccc2)[C@H]1CNC(=O)CN1CCOCC1	n
CN1C(=O)c2cc(NC(=O)c3cccc(F)c3)ccc2OC[C@H]2O[C@H](CC(=O)NCC3CCCCC3)CC[C@@H]21	n
O=C(c1ccncc1)N1CCCCN2[C@@H](CO)[C@H](c3ccc(C#Cc4ccccn4)cc3)[C@@H]2C1	n
CCCC#Cc1ccc([C@@H]2[C@H]3CN(C(=O)c4cccc(F)c4)CC(=O)N3[C@H]2CO)cc1	n
CCCNC(=O)N1C[C@H](C)[C@H](OC)CN(C)C(=O)c2ccc(NC(=O)CC)cc2OC[C@H]1C	n
COc1cccc(NC(=O)N2CC(=O)N3[C@H](C2)[C@@H](c2ccc(Br)cc2)[C@@H]3CO)c1	-3.2
COc1ccc2c3c([nH]c2c1)[C@@H](CO)N(C(=O)Nc1ccc(F)cc1)CC31CCN(S(=O)(=O)c2cn(C)cn2)CC1	n
O=C(Nc1ccc(F)cc1)N1CC(=O)N2[C@H](CO)[C@H](c3ccc(-c4ccc(F)cc4)cc3)[C@H]2C1	n
N#C[C@H]1[C@@H](c2ccccc2-c2ccc(F)cc2)[C@@H](CO)N1c1ncc(-c2ccccc2)s1	n
Cc1ccc(-c2ccc([C@@H]3[C@H](CO)N4CCCCN(Cc5cncnc5)C[C@@H]34)cc2)cc1	n
CC(=O)N1CCCCN2[C@H](CO)[C@H](c3ccc(C#Cc4ccccc4F)cc3)[C@H]2C1	-7.3
O=S(=O)(c1cccs1)N1CCCCN2[C@H](CO)[C@H](c3ccc(Br)cc3)[C@@H]2C1	n
CC(C)NC(=O)N1CCCCN2[C@H](CO)[C@@H](c3ccc(C#C[C@H](C)O)cc3)[C@H]2C1	n
COc1cccc(-c2ccc([C@@H]3[C@@H](CO)N4CCCCN(CC5CC5)C[C@H]34)cc2)c1	n
C/C=C/c1ccc([C@H]2[C@H]3CN(S(=O)(=O)c4cccs4)CCCCN3[C@H]2CO)cc1	n
O=C(CN1CCOCC1)N1CCCCN2[C@H](CO)[C@@H](c3ccc(/C=C/c4ccccc4)cc3)[C@H]2C1	-9.3
O=C(NC1CCCC1)N1CC(=O)N2[C@H](CO)[C@H](c3ccc(/C=C/c4ccccc4)cc3)[C@@H]2C1	n
Cc1noc(C)c1S(=O)(=O)Nc1ccc2c(c1)CC(=O)N([C@H](C)CO)C[C@H](C)[C@H](CN(C)Cc1ccc(Oc3ccccc3)cc1)O2	n
COc1cccc(CN2C[C@@H]3N[C@H](C2)C3c2ccc(-c3ccccc3C)cc2)c1 (stereo not given in full)	-4!
COc1cccc(NC(=O)N2CC(=O)N3[C@@H](CO)[C@@H](c4ccc(Br)cc4)[C@@H]3C2)c1	n
C[C@@H](O)C#Cc1ccc([C@H]2[C@@H](CO)N3CCCCN(C(=O)c4ccc(F)cc4)C[C@H]23)cc1	n
COc1cccc(NC(=O)N2CC(=O)N3[C@H](CO)[C@@H](c4ccc(Br)cc4)[C@H]3C2)c1	n
O=C(C1CCCC1)N1CC2(C1)[C@@H](c1ccccc1)[C@H](CO)N2Cc1ccc(Cl)cc1	n
Cc1cccc(S(=O)(=O)N2CCCCN3[C@@H](CO)[C@H](c4ccc(C#CC5CC5)cc4)[C@@H]3C2)c1	n
CCC(=O)N1[C@H](CO)[C@H](c2ccccc2-c2cccc(C)c2)[C@@H]1C#N	n
SMILES	IDE exosite inh
Cc1ccccc1S(=O)(=O)N1CCCCN2[C@H](CO)[C@@H](c3ccc(-c4cncnc4)cc3)[C@@H]2C1	-4.6
O=C(Cc1ccccc1)N1CC[C@@H]2[C@H](CO)Nc3ccc(C#Cc4cccc(F)c4)cc3[C@@H]21	n
CO[C@@H]1CN(C)C(=O)c2cc(NC(=O)Cc3ccccc3)ccc2OC[C@H](C)N(C(=O)c2ccccc2F)C[C@@H]1C	n
NCC[C@H]1CC[C@@H](NC(=O)Cc2ccncc2)[C@@H](CO)O1	n
CS(=O)(=O)N1CC(=O)N2[C@H](CO)[C@@H](c3ccc(C#Cc4ccc(F)cc4)cc3)[C@H]2C1	n
CO[C@@H]1CN(C)C(=O)c2ccc(NC(=O)C3CCC3)cc2OC[C@@H](C)N(Cc2ccccn2)C[C@H]1C	n
CN(C)C(=O)C[C@H]1C[C@H]2c3cc(NC(=O)c4cccnc4)ccc3O[C@H]2[C@H](CO)O1	n
COc1ccc(-c2ccc([C@H]3[C@H]4CN(C(=O)NC(C)C)CCCCN4[C@H]3CO)cc2)cc1	-11
Cc1cccc(-c2ccc([C@@H]3[C@@H](CO)N4CCCCN(CCC(F)(F)F)C[C@H]34)cc2)c1	n
COCC#Cc1ccc([C@H]2[C@@H](CO)N3C(=O)CN(C(=O)c4ccncc4)C[C@@H]23)cc1	n
CCCC#Cc1ccc([C@H]2[C@@H](CO)N3CCCCN(Cc4cccnc4)C[C@@H]23)cc1	n
O=C(c1ccccn1)N1CC(=O)N2[C@H](C1)[C@H](c1ccc(C#Cc3ccccc3)cc1)[C@@H]2CO	-6.4
Cc1cccc(-c2ccc([C@H]3[C@H](CO)N4CCCCN(C(=O)c5cccnc5)C[C@@H]34)cc2)c1	n
COc1cccc(S(=O)(=O)N2C[C@H](O)COC[C@H]3O[C@H](CC(=O)NCCCN4CCOCC4)CC[C@@H]32)c1	n
CCCNC(=O)N1CC(=O)N2[C@H](CO)[C@@H](c3ccc(C#Cc4cccc(OC)c4)cc3)[C@@H]2C1	n
C[C@@H]1CN([C@H](C)CO)C(=O)CCCn2cc(nn2)CO[C@@H]1CN(C)C(=O)NC1CCCCC1	n
COCC(=O)N1[C@H](CO)[C@H](c2ccccc2-c2cccc(F)c2)[C@@H]1C#N	n
C[C@@H]1CN([C@H](C)CO)C(=O)c2ccccc2-c2ccccc2CO[C@H]1CN(C)C(=O)Nc1cccc(Cl)c1Cl	n
CCC(=O)N1CCCCN2[C@H](C1)[C@H](c1ccc(C#Cc3ccccc3)cc1)[C@@H]2CO	-4.62
O=C(Nc1ccc(F)cc1)N1CC(=O)N2[C@H](CO)[C@H](c3ccc(-c4ccccc4)cc3)[C@H]2C1	-5.5
COc1ccc2c3c([nH]c2c1)[C@H](CO)N(C(=O)CN1CCOCC1)CC31CCN(CC2CCCC2)CC1	n
O=C(C[C@@H]1CC[C@H](NS(=O)(=O)c2ccccc2F)[C@H](CO)O1)NCCCN1CCOCC1	n
COc1ccc(-c2ccc([C@@H]3[C@@H](CO)N4CCCCN(CC5CCOCC5)C[C@H]34)cc2)cc1	n
C/C=C/c1ccc([C@H]2[C@@H](CO)N(C(=O)CC)[C@@H]2CNC(=O)CC)cc1	n
Cc1ccccc1-c1ccc([C@H]2[C@@H](CO)N3CCCCN(CC4CC4)C[C@H]23)cc1	-11
CC(=O)N1CCCCN2[C@@H](CO)[C@H](c3ccc(C#Cc4ccccc4F)cc3)[C@@H]2C1	n
CCC(=O)N1CC(=O)N2[C@@H](CO)[C@H](c3ccc(C#Cc4cccnc4)cc3)[C@@H]2C1	n
CO[C@@H]1CC[C@H]2CCOc3c(C#N)cccc3C(=O)N(C)C[C@@H](c3ccccc3)CC(=O)N(C)C[C@@H]1O2	n
O=C(Cc1ccccn1)N1CC(=O)N2[C@H](C1)[C@H](c1ccc(C#CCC3CCCC3)cc1)[C@@H]2CO	n
O=C(C[C@@H]1CC[C@@H]2[C@H](COC[C@H](O)CN2C(=O)c2cnccn2)O1)N1CCN(c2ccccc2)CC1	n
